Assay [1] addresses Glucocorticoid receptor (Homo sapiens) (UniProt P04150). Description: ATG_GR_TRANS: Attagene TRANS-FACTORIAL HepG2 Assay for human Glucocorticoid Receptor (GR) (AID 2282978; active means hit-call score of the fitted dose curve at least 0.9, where 1 is the maximum;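 further: activators score as hits since higher reporter transcript over DMSO is fitted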). Conditions: HepG2 Attagene TRANS GR reporter, mRNA transcription. The method, boiled down: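 Fluorescent capillary-electrophoresis quantitation of reporter mRNA is the readout, taken 24 h after dosing human HepG2 cells carrying transiently transfected GAL4-UAS reporter units activated by chimeric NR-GAL4 fusions; activity scored as induction over DMSO.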

For assay [2], the target named is Oxysterols receptor LXR-alpha (Homo sapiens) (UniProt Q13133). Description: ATG_LXRa_TRANS: Attagene TRANS-FACTORIAL HepG2 Assay for human Liver X Receptor alpha (LXRa) (AID 2282980; active means hit-call score of the fitted dose curve at least 0.9, where 1 is the maximum). The settings on record: HepG2 Attagene TRANS reporter, LXRa transactivation. Summed up: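 Transient HepG2 transfectants, 24 h dosing, RT-PCR/CE mRNA reporter quantitation; gain-of-signal vs DMSO.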

For assay [3], the target named is Hepatocyte nuclear factor 4-alpha (Homo sapiens) (UniProt P41235). Description: ATG_HNF4a_TRANS: Attagene TRANS-FACTORIAL HepG2 Assay for human Hepatocyte Nuclear Factor 4 alpha (HNF4a) (AID 2282982; active means hit-call score of the fitted dose curve at least 0.9, where 1 is the maximum). The settings on record: HepG2 HNF4a transactivation reporter, mRNA readout. Summed up: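 HepG2 cells transiently transfected with multiplexed GAL4-UAS reporter units responsive to chimeric NR-GAL4 proteins; compound exposure 24 h. Reporter mRNA quantified by RT-PCR, 6-FAM labelling, HpaI digestion and capillary electrophoresis; gain of signal versus DMSO baseline.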

The nature of assay [4]: ATG_M_06_TRANS: Attagene TRANS-FACTORIAL HepG2 Assay for M06 Transcription Factor (Internal Marker) (AID 2282983; active means hit-call score of the fitted dose curve at least 0.9, where 1 is the maximum). The settings on record: HepG2 Attagene TRANS M06 internal marker reporter. The method, boiled down: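 Measured by capillary electrophoresis of fluorescently labelled RT-PCR products, this endpoint reflects reporter mRNA in HepG2 cells harbouring exogenous NR-GAL4 reporter constructs after 24 h exposure, with DMSO as baseline.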

Assay [5] in a line: ATG_M_32_TRANS: Attagene TRANS-FACTORIAL HepG2 Assay for M32 Transcription Factor (Internal Marker) (AID 2282984; active means hit-call score of the fitted dose curve at least 0.9, where 1 is the maximum). Conditions: HepG2 Attagene TRANS M32 internal marker reporter. The method, boiled down:
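HepG2 cells transiently transfected with multiple GAL4-UAS reporter transcription units, dosed for 24 hours; reporter mRNA quantified by RT-PCR, 6-FAM primer extension, HpaI digestion and capillary electrophoresis. Gain-of-signal fitted versus DMSO baseline; internal background-control marker.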

Assay [6] has as its target Nuclear receptor subfamily 4 group A member 2 (Homo sapiens) (UniProt P43354). Nature of the assay: ATG_NURR1_TRANS: Attagene TRANS-FACTORIAL HepG2 Assay for human Nuclear Receptor Related Protein 1 (NURR1) (AID 2282985; active means hit-call score of the fitted dose curve at least 0.9, where 1 is the maximum). Conditions: HepG2 Attagene TRANS reporter, mRNA readout. The method, boiled down: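 HepG2 cells transiently transfected with GAL4-UAS reporter units and chimeric NR-Gal4 constructs; chemical exposure 24 h. Reporter mRNA quantified by RT-PCR, fluorescent labelling and capillary electrophoresis; gain of signal fitted relative to DMSO baseline.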

Assay [7] deals with Transcriptional activator Myb (Homo sapiens) (UniProt P10242). Nature of the assay: ATG_Myb_CIS: Attagene CIS-FACTORIAL HepG2 Assay for human Myeloblastosis (Myb) Proto-Oncogene Transcription Factor (AID 2282986). The settings on record: HepG2 Attagene CIS-FACTORIAL Myb reporter transcription; actives raise or lower the signal. The method, boiled down: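 Reporter transcript levels, quantified by fluorescent RT-PCR and capillary electrophoresis, serve as the read-out. Transfected HepG2 cells carrying cis-promoter reporter units are dosed for 24 hours, and curves are fitted bidirectionally against DMSO controls.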

Assay [8] concerns the target Nuclear respiratory factor 1 (Homo sapiens) (UniProt Q16656). Description: ATG_NRF1_CIS: Attagene CIS-FACTORIAL HepG2 Assay for human Nuclear Respiratory Factor 1 (NRF1) Orphan Gene (AID 2282987). The settings on record: HepG2 NRF1 cis-element reporter, Attagene multiplex; actives raise or lower the signal. Summed up:
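Multiplexed cis-reporter assay, HepG2 cells, 24 h treatment. Total RNA → oligo(dT) RT → PCR with reporter-specific primers → 6-FAM primer extension → HpaI cut → CE. Bidirectional fit vs DMSO.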

Assay [9] addresses Myc proto-oncogene protein (Homo sapiens) (UniProt P01106). Nature of the assay: ATG_Myc_CIS: Attagene CIS-FACTORIAL HepG2 Assay for human Myelocytomatosis (Myc) Proto-Oncogene Transcription Factor (AID 2282990). The settings on record: HepG2, Attagene cis-reporter transcription factor activity; actives raise or lower the signal. The method, boiled down:
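Multiplexed cis-reporter transcription in HepG2 cells after 24 h chemical treatment. Reporter mRNA measured by RT-PCR and capillary electrophoresis fluorescence; activity fitted bidirectionally against DMSO control.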

Assay [10] in a line: ATG_NF_kB_CIS: Attagene CIS-FACTORIAL HepG2 Assay for human Nuclear Factor Kappa B (NF-kB) (AID 2282991). Conditions: HepG2 Attagene cis-factorial NF-kB reporter mRNA; actives raise or lower the signal. The method, boiled down: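 Transient MRTU transfection of human HepG2 liver cells → 24 h chemical exposure → total RNA, oligo(dT) RT → PCR, 6-FAM primer extension, HpaI digest 2 h 37 C → CE fragment analysis. Bidirectional fitting, DMSO negative control.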

The nature of assay [11]: ATG_NRF2_ARE_CIS: Attagene CIS-FACTORIAL HepG2 Assay for human Nuclear Factor Erythroid 2 Related Factor 2 (NFR2) response to Antioxidant Response Elements (ARE) (AID 2282992). The settings on record: HepG2 Attagene ARE/NRF2 reporter, transcription factor activity; actives raise or lower the signal. Summed up: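 Cis-factorial assay: transfected HepG2 reporter library, 24 h dosing, mRNA readout via RT-PCR/CE; DMSO-referenced bidirectional analysis.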

Assay [12] is described as follows: ATG_Oct_MLP_CIS: Attagene CIS-FACTORIAL HepG2 Assay for human Octamer-Binding Transcription Factor (Oct) (AID 2282993). Conditions: HepG2 Attagene cis-factorial Oct reporter, mRNA; actives raise or lower the signal. Summed up:
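Using HepG2 cells bearing transfected cis-reporter constructs, mRNA induction was read after 24 h by fluorescent RT-PCR and capillary electrophoresis, with DMSO defining baseline for gain- or loss-of-signal fits.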

Assay [13] deals with Cellular tumor antigen p53 (Homo sapiens) (UniProt P04637). Nature of the assay: ATG_p53_CIS: Attagene CIS-FACTORIAL HepG2 Assay for human p53 Transcription Factor (AID 2282994). Conditions: HepG2 p53 cis-element reporter, Attagene mRNA; actives raise or lower the signal. The method, boiled down:
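Using HepG2 hepatoma cells carrying cis-acting multiplexed reporters, mRNA induction is detected after a 24 h exposure. Gain- and loss-of-signal responses are fitted relative to DMSO-treated cells.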

Assay [14] addresses Oxysterols receptor LXR-beta (Homo sapiens) (UniProt P55055). Description: ATG_LXRb_TRANS: Attagene TRANS-FACTORIAL HepG2 Assay for human Liver X Receptor beta (LXRb) (AID 2282981; active means hit-call score of the fitted dose curve at least 0.9, where 1 is the maximum). The settings on record: HepG2 Attagene TRANS GAL4-LXRb reporter, mRNA. The method, boiled down:
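HepG2 cells transiently transfected with multiple reporter transcription units carrying chimeric NR-Gal4 proteins acting on GAL4-UAS reporters; compound exposure 24 h. Reporter mRNA quantified by RT-PCR, 6-FAM labelling, HpaI digestion and capillary electrophoresis; gain of signal versus DMSO.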

A short description of assay [15]: ATG_NFI_CIS: Attagene CIS-FACTORIAL HepG2 Assay for human Nuclear Factor I (NFI) (AID 2282989). Conditions: HepG2 cis-regulatory reporter, NFI response element transcription; actives raise or lower the signal. The method, boiled down:
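Transfected HepG2 liver cells, exposed 24 h, supplied total RNA for oligo(dT) reverse transcription and reporter-specific PCR. Labelled, HpaI-cut fragments were sized by capillary electrophoresis; DMSO set the baseline for bidirectional fitting.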

In assay [16] the target is Bile acid receptor (Homo sapiens) (UniProt Q96RI1). Description: ATG_FXR_TRANS: Attagene TRANS-FACTORIAL HepG2 Assay for Farnesoid X Receptor (FXR) (AID 2282979; active means hit-call score of the fitted dose curve at least 0.9, where 1 is the maximum;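 further: hits raise reporter mRNA above DMSO so AC50 marks FXR activation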). The settings on record: HepG2 Attagene TRANS FXR-GAL4 reporter transcription. The method, boiled down:
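Chimeric FXR-GAL4 activity in transiently transfected human HepG2 liver cells is scored as induction of reporter mRNA after 24 h of dosing. Detection uses RT-PCR with fluorescent labelling and capillary electrophoresis, with DMSO serving as baseline.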

A short description of assay [17]: BSK_3C_TissueFactor: BioMAP Diversity Plus: 3C Assay for Tissue Factor Biomarker Activity (AID 2282997). Conditions: BioMAP 3C HUVEC, tissue factor biomarker readout; actives raise or lower the signal. Summed up:
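Values derive from bidirectional curve fitting against DMSO of Tissue Factor ELISA signals, taken 24 h after dosing primary human umbilical vein endothelial cells.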

Assay [18] is described as follows: BSK_3C_uPAR: BioMAP Diversity Plus: 3C Assay for Urokinase-type plasminogen activator receptor (uPAR) Biomarker Activity (AID 2282998). Conditions: BioMAP 3C HUVEC, uPAR biomarker ELISA; actives raise or lower the signal. The method, boiled down:
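In this endothelial cell-based assay, human umbilical vein primary cells were treated with chemicals and harvested at 24 h. uPAR was quantified using ELISA, with gains or losses fitted relative to DMSO controls.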

Assay [19] can be described thus: BSK_3C_VCAM1: BioMAP Diversity Plus: 3C Assay for Vascular cell adhesion molecule 1 (VCAM1) Biomarker Activity (AID 2282999). The settings on record: BioMAP 3C HUVEC, VCAM1 ELISA, cytokine-stimulated; actives raise or lower the signal. The method, boiled down:
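Human umbilical vein endothelial cells were dosed with compound for 24 h, after which cell-surface VCAM-1 was quantified by ELISA. Bidirectional curve fitting used DMSO as negative control and activity baseline.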
On the technique in general: In an ELISA, binding on a coated surface is turned into a signal by an enzyme label.

Assay [20] is described as follows: BSK_4H_Eotaxin3: BioMAP Diversity Plus: 4H Assay for Eotaxin 3 Biomarker Activity (AID 2283000). The settings on record: primary human endothelial cells (HUVEC); actives raise or lower the signal. Summed up: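 Endothelial primary cells (human umbilical vein) exposed to compound for 24 h. ELISA detection of Eotaxin-3.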

Each structure is given as a SMILES string. Records with an inconclusive call do not appear. Calls of active or inactive are those of the source. How the source made its calls, unless noted: active means hit-call score of the fitted dose curve at least 0.9, where 1 is the maximum; inactive means score below 0.9.

Cellular tumor antigen p53 (Homo sapiens), sequence (P04637 whole entry, looked up): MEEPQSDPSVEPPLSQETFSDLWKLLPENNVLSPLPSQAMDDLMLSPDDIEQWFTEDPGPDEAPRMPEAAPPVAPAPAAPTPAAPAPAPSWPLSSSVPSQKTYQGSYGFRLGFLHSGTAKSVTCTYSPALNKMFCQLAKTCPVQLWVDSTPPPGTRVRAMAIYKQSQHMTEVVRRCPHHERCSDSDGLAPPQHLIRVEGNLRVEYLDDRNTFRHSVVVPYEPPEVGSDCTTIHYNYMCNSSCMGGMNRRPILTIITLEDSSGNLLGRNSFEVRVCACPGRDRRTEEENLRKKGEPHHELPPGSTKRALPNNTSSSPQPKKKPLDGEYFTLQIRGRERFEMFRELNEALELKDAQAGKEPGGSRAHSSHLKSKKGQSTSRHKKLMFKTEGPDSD
Nuclear respiratory factor 1 (Homo sapiens), sequence (Q16656 whole entry, looked up): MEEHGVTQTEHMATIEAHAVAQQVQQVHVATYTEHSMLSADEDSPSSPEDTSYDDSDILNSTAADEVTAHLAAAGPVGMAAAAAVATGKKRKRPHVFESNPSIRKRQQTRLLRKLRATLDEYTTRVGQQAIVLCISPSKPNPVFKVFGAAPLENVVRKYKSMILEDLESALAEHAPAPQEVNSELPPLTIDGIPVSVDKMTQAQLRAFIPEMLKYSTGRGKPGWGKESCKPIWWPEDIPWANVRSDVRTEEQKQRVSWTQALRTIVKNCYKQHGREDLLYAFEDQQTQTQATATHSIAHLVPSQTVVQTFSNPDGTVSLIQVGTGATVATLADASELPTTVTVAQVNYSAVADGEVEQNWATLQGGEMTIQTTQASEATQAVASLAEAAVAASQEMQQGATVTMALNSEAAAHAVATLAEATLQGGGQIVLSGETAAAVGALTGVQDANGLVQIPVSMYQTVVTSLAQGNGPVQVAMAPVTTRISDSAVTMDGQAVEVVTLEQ
Glucocorticoid receptor (Homo sapiens), sequence (P04150 whole entry, looked up, the tested form may be a part): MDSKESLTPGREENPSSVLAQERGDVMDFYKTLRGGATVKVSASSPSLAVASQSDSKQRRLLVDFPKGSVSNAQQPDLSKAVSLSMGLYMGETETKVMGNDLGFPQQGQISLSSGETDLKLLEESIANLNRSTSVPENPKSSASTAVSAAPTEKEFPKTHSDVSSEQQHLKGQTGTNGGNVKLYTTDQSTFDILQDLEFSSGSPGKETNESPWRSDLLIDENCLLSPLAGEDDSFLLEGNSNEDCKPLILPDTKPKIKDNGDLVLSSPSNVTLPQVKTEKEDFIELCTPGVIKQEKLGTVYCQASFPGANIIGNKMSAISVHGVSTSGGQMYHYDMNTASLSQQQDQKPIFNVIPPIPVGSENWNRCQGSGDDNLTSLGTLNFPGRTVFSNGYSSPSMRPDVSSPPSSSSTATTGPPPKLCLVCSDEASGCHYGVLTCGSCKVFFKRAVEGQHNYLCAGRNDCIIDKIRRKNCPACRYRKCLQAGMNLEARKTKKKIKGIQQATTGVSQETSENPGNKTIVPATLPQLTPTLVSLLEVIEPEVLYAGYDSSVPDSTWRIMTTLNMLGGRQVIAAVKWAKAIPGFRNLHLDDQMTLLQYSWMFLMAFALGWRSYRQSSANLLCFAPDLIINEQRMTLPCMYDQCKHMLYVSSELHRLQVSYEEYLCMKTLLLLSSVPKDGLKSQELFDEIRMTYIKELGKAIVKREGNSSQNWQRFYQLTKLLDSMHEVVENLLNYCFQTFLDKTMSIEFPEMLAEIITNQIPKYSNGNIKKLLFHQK
Nuclear receptor subfamily 4 group A member 2 (Homo sapiens), sequence (P43354 whole entry, looked up, the tested form may be a part): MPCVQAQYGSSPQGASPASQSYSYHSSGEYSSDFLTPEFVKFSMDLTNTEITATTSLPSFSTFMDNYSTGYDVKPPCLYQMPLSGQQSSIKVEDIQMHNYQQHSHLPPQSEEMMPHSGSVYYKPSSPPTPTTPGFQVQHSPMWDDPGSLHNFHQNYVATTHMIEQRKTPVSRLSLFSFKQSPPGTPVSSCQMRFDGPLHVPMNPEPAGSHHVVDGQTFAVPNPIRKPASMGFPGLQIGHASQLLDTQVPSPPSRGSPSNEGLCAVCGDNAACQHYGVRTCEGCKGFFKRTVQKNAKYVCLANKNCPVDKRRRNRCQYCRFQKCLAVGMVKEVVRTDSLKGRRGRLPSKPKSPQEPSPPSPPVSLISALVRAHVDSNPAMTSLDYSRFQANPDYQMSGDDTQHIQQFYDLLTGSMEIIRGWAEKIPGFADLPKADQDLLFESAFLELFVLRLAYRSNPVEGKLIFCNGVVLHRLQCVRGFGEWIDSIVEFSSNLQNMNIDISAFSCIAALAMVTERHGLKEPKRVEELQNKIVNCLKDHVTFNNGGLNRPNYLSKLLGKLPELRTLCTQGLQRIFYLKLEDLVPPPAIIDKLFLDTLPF
Transcriptional activator Myb (Homo sapiens), sequence (P10242 whole entry, looked up): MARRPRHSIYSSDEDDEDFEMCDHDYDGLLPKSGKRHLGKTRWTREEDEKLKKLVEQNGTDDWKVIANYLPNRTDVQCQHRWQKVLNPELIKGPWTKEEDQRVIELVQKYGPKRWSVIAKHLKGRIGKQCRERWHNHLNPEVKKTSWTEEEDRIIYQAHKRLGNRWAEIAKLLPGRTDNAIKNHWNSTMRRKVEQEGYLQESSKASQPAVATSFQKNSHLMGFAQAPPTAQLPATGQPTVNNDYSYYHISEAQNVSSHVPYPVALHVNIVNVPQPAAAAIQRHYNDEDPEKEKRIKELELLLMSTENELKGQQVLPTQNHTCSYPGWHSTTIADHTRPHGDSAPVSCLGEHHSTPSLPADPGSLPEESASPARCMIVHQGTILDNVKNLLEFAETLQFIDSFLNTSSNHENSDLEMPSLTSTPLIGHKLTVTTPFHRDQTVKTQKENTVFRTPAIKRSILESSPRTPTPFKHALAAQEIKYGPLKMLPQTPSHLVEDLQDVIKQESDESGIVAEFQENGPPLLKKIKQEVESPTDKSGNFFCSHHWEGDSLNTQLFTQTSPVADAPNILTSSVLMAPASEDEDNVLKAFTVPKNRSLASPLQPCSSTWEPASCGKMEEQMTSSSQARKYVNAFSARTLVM
Hepatocyte nuclear factor 4-alpha (Homo sapiens), sequence (P41235 whole entry, looked up, the tested form may be a part): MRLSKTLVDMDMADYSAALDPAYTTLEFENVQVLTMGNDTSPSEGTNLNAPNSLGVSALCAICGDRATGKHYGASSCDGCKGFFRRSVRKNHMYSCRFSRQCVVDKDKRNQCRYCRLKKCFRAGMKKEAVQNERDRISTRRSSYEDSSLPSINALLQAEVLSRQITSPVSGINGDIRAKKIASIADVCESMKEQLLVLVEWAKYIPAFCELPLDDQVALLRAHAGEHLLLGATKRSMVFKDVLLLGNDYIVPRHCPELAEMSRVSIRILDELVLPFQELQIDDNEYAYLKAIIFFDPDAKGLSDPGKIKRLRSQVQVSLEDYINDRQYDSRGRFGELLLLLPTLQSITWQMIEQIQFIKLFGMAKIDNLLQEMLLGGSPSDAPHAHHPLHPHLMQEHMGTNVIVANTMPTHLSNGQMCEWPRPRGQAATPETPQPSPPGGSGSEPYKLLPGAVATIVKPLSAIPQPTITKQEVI
Oxysterols receptor LXR-alpha (Homo sapiens), sequence (Q13133 whole entry, looked up): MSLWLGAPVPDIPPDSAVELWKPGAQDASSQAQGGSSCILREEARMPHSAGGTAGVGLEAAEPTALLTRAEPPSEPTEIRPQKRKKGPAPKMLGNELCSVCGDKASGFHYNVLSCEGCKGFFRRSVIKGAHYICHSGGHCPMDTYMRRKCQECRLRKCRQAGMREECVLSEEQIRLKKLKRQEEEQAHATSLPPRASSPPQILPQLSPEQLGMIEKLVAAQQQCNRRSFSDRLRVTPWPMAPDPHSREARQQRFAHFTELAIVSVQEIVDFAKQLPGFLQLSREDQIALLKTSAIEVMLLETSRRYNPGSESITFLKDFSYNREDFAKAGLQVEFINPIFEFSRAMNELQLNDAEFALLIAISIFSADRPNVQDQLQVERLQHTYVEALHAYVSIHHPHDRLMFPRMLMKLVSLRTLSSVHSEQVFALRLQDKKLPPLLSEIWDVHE
Myc proto-oncogene protein (Homo sapiens), sequence (P01106 whole entry, looked up): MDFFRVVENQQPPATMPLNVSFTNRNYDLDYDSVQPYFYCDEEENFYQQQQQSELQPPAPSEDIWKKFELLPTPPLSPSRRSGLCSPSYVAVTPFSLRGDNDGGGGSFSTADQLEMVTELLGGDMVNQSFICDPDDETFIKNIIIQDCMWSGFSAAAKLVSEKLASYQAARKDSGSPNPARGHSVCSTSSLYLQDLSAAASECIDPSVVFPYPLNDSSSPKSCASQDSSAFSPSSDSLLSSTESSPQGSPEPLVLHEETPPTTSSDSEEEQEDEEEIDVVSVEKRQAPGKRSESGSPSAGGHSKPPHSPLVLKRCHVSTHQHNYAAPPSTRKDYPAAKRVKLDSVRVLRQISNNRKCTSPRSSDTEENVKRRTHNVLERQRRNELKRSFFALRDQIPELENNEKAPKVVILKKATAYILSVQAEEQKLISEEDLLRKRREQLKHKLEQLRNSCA
Oxysterols receptor LXR-beta (Homo sapiens), sequence (P55055 whole entry, looked up, the tested form may be a part): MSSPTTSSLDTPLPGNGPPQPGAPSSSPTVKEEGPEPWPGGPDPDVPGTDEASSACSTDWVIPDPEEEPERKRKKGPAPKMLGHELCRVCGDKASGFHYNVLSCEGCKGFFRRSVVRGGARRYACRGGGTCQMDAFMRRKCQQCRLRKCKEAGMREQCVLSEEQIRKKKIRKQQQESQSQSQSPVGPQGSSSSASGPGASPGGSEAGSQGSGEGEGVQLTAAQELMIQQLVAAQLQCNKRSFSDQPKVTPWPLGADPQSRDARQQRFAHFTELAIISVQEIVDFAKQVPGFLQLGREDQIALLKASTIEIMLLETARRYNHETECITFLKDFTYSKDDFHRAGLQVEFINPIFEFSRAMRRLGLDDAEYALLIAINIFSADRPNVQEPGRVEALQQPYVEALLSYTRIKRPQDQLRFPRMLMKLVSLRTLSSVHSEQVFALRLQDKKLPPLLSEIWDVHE

`CCN(CC)c1ccc(C(=C2C=CC(=[N+](CC)CC)C=C2)c2ccc(S(=O)(=O)O)cc2S(=O)(=O)[O-])cc1`: the result in [1], in assay [2], in assay [3], in assay [4], in [5] and in assay [6] was inactive. Moreover, the call in assay [7], in assay [8], in assay [9], in [10], in assay [11] and in [12] was inactive. The outcome in [13] was inactive.

For orientation: AC50 means the concentration at which the activity in the assay is half-maximal. Turning to `O=[N+]([O-])c1ccc(Nc2ccc(Nc3ccccc3)c(S(=O)(=O)O)c2)c([N+](=O)[O-])c1`, the molecule was called inactive in [1], in [2], in assay [14], in assay [5], in assay [7] and in [8]. The result in [15], in [9], in [10] and in assay [12] was inactive. In addition, the AC50 in assay [11] was 171 µM (active); in assay [13], 178 µM (active).

Regarding `NC(=O)c1ccccc1Cl`, the molecule was classed as inactive in assay [1], in assay [16], in assay [5], in assay [6], in [7] and in assay [8]. For the same molecule, the call in [9] and in assay [10] was inactive. The AC50 in assay [15] was 61.6 µM (active); in [11], 25.8 µM (active); in [12] it was 55.1 µM (active); in [13] it was 143 µM (active).

For `C=CC[N+](C)(C)CC=C`, the molecule was classed as inactive in assay [1], in assay [2], in assay [3], in assay [4], in [5] and in [6]. The molecule was classed as inactive in assay [7], in assay [15], in assay [9], in assay [10], in assay [11] and in assay [12].

Turning to `CC(C)(COC(=O)c1ccccc1)COC(=O)c1ccccc1`, the outcome in assay [1], in [2], in assay [14], in assay [3], in [4] and in assay [5] was inactive. Also, the molecule was classed as inactive in assay [7], in [8], in [15], in assay [9], in assay [11] and in assay [12]. For the same molecule, the outcome in assay [19] was inactive. Also, the values for the AC50 in [17], in [18] and in assay [20] were 11.4 µM (active), 34 µM (active) and 29.5 µM (active), respectively.

For the origin of these results see PubChem BioAssay (EPA / NIEHS).
